Several values for one entry are separate records, joined by “and”; a condition that tells them apart may be missing. Identical values can stand only once. Values without a mark were called inactive. Activity calls are given as the source filed them. Unless noted, no rule for the calls is given here.
Columns and labels:
[1] = antimalarial activity against Dd2 strain (AID 2302;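 active = growth inhibition above 50% at the single 2 µM test dose, taken to imply half-maximal potency below 2 µM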;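 also: 0% = DMSO untreated growth and 100% = chloroquine plus artemisinin killed control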); conditions: P. falciparum Dd2 in RBCs, LDH growth readout, 72 h; at 2 µM; stronger effect = higher value
[2] = human hepatoma cell viability loss – ATP luminescence, cytotoxicity control for P. falciparum antimalarial project, primary screen (AID 2303;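 active = inhibition above 50%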;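 also: 0% = DMSO wells and 100% = digitonin-killed cells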); conditions: HepG2 viability, 24-48 h, at 10 µM, stronger effect = higher value
[3] = target: L-lactate dehydrogenase (Plasmodium falciparum (isolate CDC / Honduras)) (UniProt Q27743); experiment: PfLDH activity inhibition – cell lysate, 3D7 strain, counter-screen for P. falciparum growth inhibition project (AID 2304);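 also: 0% = vehicle and 100% = reference inhibitor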; conditions: P. falciparum 3D7 crude extract, LDH APAD/NBT absorbance; at 2 µM; stronger effect = higher value
Sequence of L-lactate dehydrogenase (Plasmodium falciparum (isolate CDC / Honduras)) (Q27743 whole entry, looked up): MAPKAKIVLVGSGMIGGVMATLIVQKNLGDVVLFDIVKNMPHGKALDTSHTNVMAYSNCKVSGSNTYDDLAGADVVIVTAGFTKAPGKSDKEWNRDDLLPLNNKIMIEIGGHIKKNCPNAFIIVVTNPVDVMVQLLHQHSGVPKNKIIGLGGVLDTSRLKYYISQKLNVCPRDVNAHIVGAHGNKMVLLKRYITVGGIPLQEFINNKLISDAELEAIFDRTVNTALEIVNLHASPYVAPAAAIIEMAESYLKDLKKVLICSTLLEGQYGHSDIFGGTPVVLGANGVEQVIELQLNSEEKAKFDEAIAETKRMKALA

[4] = inhibition of 3D7 malaria parasite growth – strain 3D7 (AID 2306);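 also: 0% = DMSO wells and 100% = chloroquine plus artemisinin control wells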; conditions: P. falciparum 3D7 erythrocytic growth, LDH absorbance, 72 h; at 2 µM; stronger effect = higher value
[5] = compounds altering circadian rhythm period length – cell-based, LOPAC library, luminescence reporter (AID 2774); conditions: circadian reporter cells, at 7 µM, actives lie on both sides;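 also: values are relative to mean of DMSO wells on each plate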

## Oc1c(C=Nn2cnnc2)sc2ccccc12
[1]
  growth inhibition: 68% (active)
[2]
  inhibition: -4%
[3]
  inhibition: 0%
[4]
  growth inhibition: 93% (active)

## Cc1[nH]c2c(c(=O)c1Cl)-c1ccc(Oc3cccc(C(F)(F)F)c3)cc1C2=O
[1]
  growth inhibition: 97% (active)
[2]
  inhibition: 25%
[3]
  inhibition: 2%
[4]
  growth inhibition: 98% (active)

## CC(=NNC(N)=O)C1=C(O)C(c2ccccc2)N(C2CCCCC2)C1=O (centres undefined)
[1]
  growth inhibition: 96% (active)
[2]
  inhibition: 59% (active)
[3]
  inhibition: 0%
[4]
  growth inhibition: 93% (active)

## COc1ccc2nccc([C@@H](O)CN3CC[C@H](NCc4nc5c(cc4Cl)SCC(=O)N5)[C@H](F)C3)c2c1
[1]
  growth inhibition: 94% (active) and 100% (active)
[2]
  inhibition: 10% and 20%
[3]
  inhibition: -3% and 1%
[4]
  growth inhibition: 94% (active) and 99% (active)

## O=C(NN=Cc1nc2ccccc2[nH]1)c1cccc([N+](=O)[O-])c1
[1]
  growth inhibition: 82% (active)
[2]
  inhibition: -3%
[3]
  inhibition: 2%
[4]
  growth inhibition: 99% (active)

## Cc1cc(-c2cc(-c3ccc(OCCN(C)C)cc3)[nH]c2-c2ccc3c(c2)CCC3=NO)ccn1
[1]
  growth inhibition: 92% (active)
[2]
  inhibition: -13%
[3]
  inhibition: -3%
[4]
  growth inhibition: 100% (active)

## COc1ccc2nc(C)cc(NN=Cc3cc(C)ccc3O)c2c1
[1]
  growth inhibition: 100% (active)
[2]
  inhibition: 78% (active)
[3]
  inhibition: -2%
[4]
  growth inhibition: 100% (active)

## CCC[C@@H]([C@@H](CC(C)C)C(=O)N[C@@H](CCCN=C(N)NS(C)(=O)=O)C(=O)Nc1nccs1)N(O)C=O
[1]
  growth inhibition: 41%
[2]
  inhibition: 10%
[3]
  inhibition: 0%
[4]
  growth inhibition: 95% (active)

## O=[N+]([O-])c1ccc(-c2nc3ccc(C4=N[C@H]5CCCC[C@H]5N4)cc3[nH]2)cc1
[1]
  growth inhibition: 30%
[2]
  inhibition: -1%
[3]
  inhibition: 3%
[4]
  growth inhibition: 100% (active)

## COc1ccc2ncc(F)c(CCN3C[C@H](CNCc4nc5c(cc4Cl)OCC(=O)N5)[C@H](O)C3)c2n1
[1]
  growth inhibition: 15% and 23% and 30%
[2]
  inhibition: 13% and 5% and 12%
[3]
  inhibition: 0% and -2% and 2%
[4]
  growth inhibition: 93% (active) and 90% (active)

## CCC[C@@H]([C@@H](CC1CCCCC1)C(=O)N[C@H](C(=O)Nc1nccc(N)n1)C(C)(C)C)N(O)C=O
[1]
  growth inhibition: 82% (active)
[2]
  inhibition: 25%
[3]
  inhibition: 5%
[4]
  growth inhibition: 96% (active)

## O=C(/C=C/c1ccc(Cl)c(Cl)c1)NCCCCCN1CC[C@H](c2c[nH]c3ccccc23)[C@@H](O)C1
[1]
  growth inhibition: -2%
[2]
  inhibition: 34%
[3]
  inhibition: -3%
[4]
  growth inhibition: 99% (active)

## Cc1[nH]c2ccccc2c1C=NNc1nc(Nc2ccccc2)nc(Nc2ccccc2)n1
[1]
  growth inhibition: 23%
[2]
  inhibition: 3%
[3]
  inhibition: 6%
[4]
  growth inhibition: 87% (active)

## Oc1ccc2ccccc2c1C=NNc1nc(Nc2ccccc2)nc(Nc2ccccc2)n1
[1]
  growth inhibition: 73% (active)
[2]
  inhibition: 55% (active)
[3]
  inhibition: -2%
[4]
  growth inhibition: 99% (active)

## CN(C)c1nc(NN=Cc2cc(Cl)ccc2O)nc(Nc2ccc(F)cc2)n1
[1]
  growth inhibition: 46%
[2]
  inhibition: 32%
[3]
  inhibition: -3%
[4]
  growth inhibition: 94% (active)

## CCC[C@@H]([C@@H](CC1CCCCC1)C(=O)N[C@H](C(=O)Nc1ccccn1)[C@H](C)CC)N(O)C=O
[1]
  growth inhibition: 87% (active)
[2]
  inhibition: 24%
[3]
  inhibition: 2%
[4]
  growth inhibition: 96% (active)

## O=[N+]([O-])c1cccc(-c2nc3ccc(C4=N[C@H]5CCCC[C@H]5N4)cc3[nH]2)c1
[1]
  growth inhibition: 81% (active)
[2]
  inhibition: 4%
[3]
  inhibition: -7%
[4]
  growth inhibition: 101% (active)

## O=C(NC=Nc1cc([N+](=O)[O-])c(-c2ccncc2)n1-c1ccccc1)c1cccc(O)c1
[1]
  growth inhibition: 56% (active)
[2]
  inhibition: 2%
[3]
  inhibition: 4%
[4]
  growth inhibition: 100% (active)

## C=CC[C@H](C[C@H](O)[C@H](Cc1ccccc1)NC(=O)c1ccc(-c2cccnn2)cc1)C(=O)NC1CCCCC1
[1]
  growth inhibition: -1%
[2]
  inhibition: 2%
[3]
  inhibition: 4%
[4]
  growth inhibition: 83% (active)

## COc1cc(C=NNc2ccnc3cc(Cl)ccc23)ccc1O
[1]
  growth inhibition: 100% (active)
[2]
  inhibition: 15%
[3]
  inhibition: -7%
[4]
  growth inhibition: 101% (active)

## CO[C@H](C)[C@H](NC(=O)[C@H](CC(C)C)[C@H](CCC(F)(F)F)N(O)C=O)C(=O)Nc1nccs1
[1]
  growth inhibition: 96% (active)
[2]
  inhibition: 0%
[3]
  inhibition: 1%
[4]
  growth inhibition: 99% (active)

## CC1CCC(C[C@@H](C(=O)N[C@@H](CCC(=O)N2CCCCC2)C(=O)Nc2nccs2)[C@H](C(C)C)N(O)C=O)CC1 (some centres undefined)
[1]
  growth inhibition: 70% (active)
[2]
  inhibition: 38%
[3]
  inhibition: 7%
[4]
  growth inhibition: 87% (active)

## Oc1cccc(-c2nc3ccc(C4=N[C@H]5CCCC[C@H]5N4)cc3[nH]2)c1
[1]
  growth inhibition: 97% (active)
[2]
  inhibition: -3%
[3]
  inhibition: 1%
[4]
  growth inhibition: 98% (active)

## c1cc2nc(CCCCCc3nc4ccc(C5=N[C@@H]6CCCC[C@@H]6N5)cc4[nH]3)[nH]c2cc1C1=N[C@@H]2CCCC[C@@H]2N1
[1]
  growth inhibition: 98% (active)
[2]
  inhibition: 8%
[3]
  inhibition: 1%
[4]
  growth inhibition: 96% (active)

## CC(C)C[C@@H](C(=O)N[C@H](C(=O)Nc1nccs1)C(C)(C)C)[C@H](CCC(F)(F)F)N(O)C=O
[1]
  growth inhibition: 71% (active)
[2]
  inhibition: 11%
[3]
  inhibition: 5%
[4]
  growth inhibition: 97% (active)

## O=C(Nc1cccc(-c2nn3ccccc3c2-c2ccnc(Nc3ccc(-c4cc[nH]n4)cc3)n2)c1)c1c(F)cccc1F
[1]
  growth inhibition: 98% (active)
[2]
  inhibition: 68% (active)
[3]
  inhibition: 5%
[4]
  growth inhibition: 98% (active)

## Oc1cccc(-c2nc(-c3ccccc3)c(-c3ccc4oc5ccc(-c6[nH]c(-c7cccc(O)c7)nc6-c6ccccc6)cc5c4c3)[nH]2)c1
[1]
  growth inhibition: 35%
[2]
  inhibition: 30%
[3]
  inhibition: 4%
[4]
  growth inhibition: 91% (active)

## COc1ccc(Nc2nc(NN=Cc3ccc(O)cc3)nc(Nc3ccc([N+](=O)[O-])cc3)n2)cc1
[1]
  growth inhibition: 16%
[2]
  inhibition: -1%
[3]
  inhibition: 0%
[4]
  growth inhibition: 93% (active)

## O=[N+]([O-])c1ccc(Nc2nc(NN=Cc3cc(Cl)cc(Cl)c3O)nc(Nc3ccccc3)n2)cc1
[1]
  growth inhibition: 72% (active)
[2]
  inhibition: 29%
[3]
  inhibition: -6%
[4]
  growth inhibition: 100% (active)

## CCCCCC(C)C(C)c1cc(O)c2c(c1)OC(C)(C)CC2=Cc1ccncc1 (centres undefined)
[1]
  growth inhibition: 78% (active)
[2]
  inhibition: -8%
[3]
  inhibition: 2%
[4]
  growth inhibition: 100% (active)

## CN(C)c1cc(NN=Cc2cc(Cl)ccc2O)nc(N(C)C)n1
[1]
  growth inhibition: 98% (active)
[2]
  inhibition: 3%
[3]
  inhibition: 0%
[4]
  growth inhibition: 98% (active)

## Nc1ccc(-c2nc3cc(C4=N[C@H]5CCCC[C@H]5N4)ccc3o2)cc1[N+](=O)[O-]
[1]
  growth inhibition: 33%
[2]
  inhibition: 16%
[3]
  inhibition: 1%
[4]
  growth inhibition: 95% (active)

## Oc1cccc(-c2nc(-c3cccc(I)c3)c(-c3ccc(-c4nc(-c5cccc(O)c5)[nH]c4-c4cccc(I)c4)cc3)[nH]2)c1
[1]
  growth inhibition: 66% (active)
[2]
  inhibition: -4%
[3]
  inhibition: -2%
[4]
  growth inhibition: 96% (active)

## Nc1c2c(nc3ccccc13)C(=Cc1ccc(O)cc1)CCC2
[1]
  growth inhibition: 6%
[2]
  inhibition: 9%
[3]
  inhibition: 5%
[4]
  growth inhibition: 99% (active)

## C[C@@H](Oc1ccc(Oc2cnc3ccc(Cl)cc3n2)cc1)C(=O)O
[5]
  period change: -0.01 h

## O=C(/C=C/c1ccc(Cl)c(Cl)c1)NCCCCCN1CC[C@H](c2c[nH]c3ccccc23)[C@H](O)C1
[1]
  growth inhibition: 9%
[2]
  inhibition: 12%
[3]
  inhibition: -5%
[4]
  growth inhibition: 96% (active)

## ON=C1CCc2cc(-c3nc(-c4cccc(OCCNCc5ccc(F)cc5)c4)[nH]c3-c3ccncc3)ccc21
[1]
  growth inhibition: 69% (active)
[2]
  inhibition: 76% (active)
[3]
  inhibition: -3%
[4]
  growth inhibition: 89% (active)

## Oc1ccc(-c2nc(-c3ccc4oc5ccc(-c6[nH]c(-c7ccc(O)cc7)nc6-c6ccccc6)cc5c4c3)c(-c3ccccc3)[nH]2)cc1
[1]
  growth inhibition: 71% (active)
[2]
  inhibition: -2%
[3]
  inhibition: 3%
[4]
  growth inhibition: 84% (active)

## CCn1c(=O)c2[nH]c(-c3ccccc3)nc2n(CC)c1=O
[5]
  period change: -0.165 h

## COc1cc(-c2nc(-c3ccc4c(c3)CCC4=NO)c(-c3ccncc3)[nH]2)ccc1OCCN1CCN(C)CC1
[1]
  growth inhibition: 77% (active)
[2]
  inhibition: 53% (active)
[3]
  inhibition: 3%
[4]
  growth inhibition: 99% (active)

## COc1cc(C=C(C2=NC(=O)CS2)c2nc3cccnc3n2C)ccc1O
[1]
  growth inhibition: 48%
[2]
  inhibition: 7%
[3]
  inhibition: -7%
[4]
  growth inhibition: 89% (active)

## NC(=S)NCCCC(N)C(=O)O (centres undefined)
[5]
  period change: -0.05 h

Reference: PubChem BioAssay
